For assay [1], the system named is MCC-13. Put plainly: qHTS assay to identify novel small-molecules to repurpose for Merkel cell carcinoma treatment (AID 1296009). Also: nearly all actives have a fitted effect of over 60% in size. The note with it: MCC and control cell lines, CellTiter-Glo viability, 72 h; series mostly up to 46 µM. Summed up:
(§1)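 qHTS format: cells treated with library compounds in DMSO across 8 (NPC) or 11 (MIPE) concentrations. Readout after 72 hr at 37 degree celsius was CellTiter-Glo luminescence.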

For assay [2], the system named is MCC-26. The assay is described as above. The note with it: MCC and control cell lines, CellTiter-Glo viability, 72 h; series mostly up to 46 µM. The method in brief:
as §1
(ATP-based viability assays read luminescence as a measure of living cells.)

The test system of assay [3] is MKL-1. The assay is described as above. The note with it: MCC and control cell lines, CellTiter-Glo viability, 72 h; series mostly up to 46 µM. The method in brief:
as §1

Assay [4] relates to MKL-2. The description is as above. The note with it: MCC and control cell lines, CellTiter-Glo viability, 72 h; series mostly up to 46 µM. The method in brief: as §1
For assay [5], the system named is NIH3T3. Described as above. The note with it: MCC and control cell lines, CellTiter-Glo viability, 72 h; at 44.8 µM (top of the series) unless noted. Summed up:
as §1

In assay [6] the test system is UISO. The description is as above. The note with it: MCC and control cell lines, CellTiter-Glo viability, 72 h; series mostly up to 46 µM. Summed up:
as §1

Assay [7] relates to WaGa. The assay is described as above. The note with it: MCC and control cell lines, CellTiter-Glo viability, 72 h; series mostly up to 46 µM. The method in brief:
as §1

In assay [8] the test system is C33A. The assay is described as follows: Primary qHTS to identify gynecologic anti-cancer compounds using libraries of approved drugs and bioactive compounds (AID 1345084). Also: nearly all actives have a fitted effect of over 55% in size. The note with it: Gynecologic cancer cell panel viability, ATPlite luminescence, 48 h; series mostly up to 57.5 µM. Summed up:
(§2)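 Cells, 1,000 per well, plated 16 h, then exposed 48 h at 37 C to compounds. Viability by ATPlite luminescence after 15 min at room temperature.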

The subject of assay [9] is CAOV3. Described as above. The note with it: Gynecologic cancer cell panel viability, ATPlite luminescence, 48 h; series mostly up to 57.5 µM. Summed up:
as §2

In assay [10] the test system is CASKI. Described as above. The note with it: Gynecologic cancer cell panel viability, ATPlite luminescence, 48 h; series mostly up to 57.5 µM. The method in brief:
as §2

In assay [11] the test system is Es-2. Described as above. The note with it: Gynecologic cancer cell panel viability, ATPlite luminescence, 48 h; series mostly up to 57.5 µM. Summed up: as §2
Assay [12] has as its system Hek293T. The description is as above. The note with it: Gynecologic cancer cell panel viability, ATPlite luminescence, 48 h, control line for the selectivity index; series mostly up to 57.5 µM. Summed up: as §2
The test system of assay [13] is JEG-3. The description is as above. The note with it: Gynecologic cancer cell panel viability, ATPlite luminescence, 48 h; series mostly up to 57.5 µM. Summed up: as §2
The subject of assay [14] is OV90. Described as above. The note with it: Gynecologic cancer cell panel viability, ATPlite luminescence, 48 h; series mostly up to 57.5 µM. Summed up:
as §2

Assay [15] has as its system PA-1. The description is as above. The note with it: Gynecologic cancer cell panel viability, ATPlite luminescence, 48 h; series mostly up to 57.5 µM. Summed up: as §2
The test system of assay [16] is SKOV3. The description is as above. The note with it: Gynecologic cancer cell panel viability, ATPlite luminescence, 48 h; series mostly up to 57.5 µM. Summed up: as §2
For assay [17], the system named is Tov-21-G. Described as above. The note with it: Gynecologic cancer cell panel viability, ATPlite luminescence, 48 h; series mostly up to 57.5 µM. Summed up: as §2
For assay [18], the system named is Tov112D. The assay is described as above. The note with it: Gynecologic cancer cell panel viability, ATPlite luminescence, 48 h; series mostly up to 57.5 µM. Summed up:
as §2

Assay [19] can be described thus: Drug repurposing screens with cells derived from glioblastoma tumor samples (AID 1345199). Also: nearly all actives have a fitted effect of over 40% in size. Also: potency is read from the fitted curve at half-maximal effect. The note with it: GBM patient neurospheres viability, ATP luminescence, 48 h. The method in brief:
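Four patient lines of CD133+ GBM neurospheres were screened at several concentrations; hits were retested in those lines plus three slower-growing GBM lines, using 48-hour treatment and ATP-based viability.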

Assay [20] has as its system HeLa. The assay is described as follows: Primary qHTS to identify gynecologic anti-cancer compounds using libraries of approved drugs and bioactive compounds (AID 1345084). Also: nearly all actives have a fitted effect of over 55% in size. The note with it: Gynecologic cancer cell panel viability, ATPlite luminescence, 48 h; series mostly up to 57.5 µM. Summed up:
as §2
For orientation: qHTS replaces the single test concentration by a dilution series.

Setting [21] is: at 45.9 µM (top of the series), tumour line B.
Where [22] appears, read: at 45.9 µM (top of the series), tumour line D.
Setting [23] is: at 46 µM (top of the series), tumour line A.
The mark [24] stands for this setting: at 46.1 µM (top of the series), tumour line C.

SMILES strings stand for the structures. Results filed as inconclusive are left out. A number with no mark means an inactive call. Activity calls are given as the source filed them. Calls follow the shape of the dose curve; as a rule, active = well fitted curve in the direction sought with a large enough effect; inconclusive = small, poorly fitted or top-dose-only effect, or another doubt; inactive = no such curve, though single readings can be large; an effect the other way counts as inactive or inconclusive.
% is scaled to controls: 0 for no effect and ±100 for the full control effect.

With `CC(=O)OCC1=C(C(=O)O)N2C(=O)[C@@H](NC(=O)Cc3cccs3)[C@H]2SC1`, the Potency result in assay [1], in [2], in assay [3], in [4], in [6] and in assay [7] was “inactive” throughout. In addition, the Potency entry in [8], in assay [9], in [10], in assay [11], in [12] and in [13] was “inactive” throughout. In addition, the Potency entry in assay [14], in assay [15], in [16], in assay [17] and in assay [18] was “inactive” throughout. Also, the molecule was called inactive in [5]. In addition, the activity, negative = cell killing in [19] (setting [21]) is 5.86%; in assay [19] (setting [22]) it was -7.52%; in assay [19] (setting [23]), -19.9%; in assay [19] (setting [24]) it was -19.9%.
For the molecule `Cc1ccc(=O)n(-c2ccccc2)c1`, the Potency entry in assay [1], in assay [2], in assay [3], in assay [4], in assay [6] and in [7] was “inactive” in each case. For the same molecule, the Potency entry in assay [8], in [9], in assay [10], in assay [11], in assay [20] and in assay [12] was “inactive” throughout. Further, the Potency entry in [13], in assay [14], in [15], in [16], in assay [17] and in [18] was “inactive” in each case. Moreover, the activity, negative = cell killing in [19] (setting [21]) was -7.87%; in assay [19] (setting [22]), 11.3%; in [19] (setting [23]) it was -13.3%; in assay [19] (setting [24]), -7.43%.
Regarding `Cc1ccc(S(=O)(=O)NC(=O)NN2CCCCCC2)cc1`, the Potency result in assay [1], in assay [2], in [3], in [4], in [6] and in assay [7] was “inactive” each time. For the same molecule, the Potency entry in assay [8], in assay [9], in [10], in assay [11], in assay [20] and in [12] was “inactive” throughout. Also, the Potency result in assay [13], in [14], in assay [15], in assay [16], in [17] and in [18] was “inactive” each time. In addition, the activity, negative = cell killing was 5.62% in assay [19] (setting [21]), 15.6% in assay [19] (setting [22]), -3.14% in assay [19] (setting [23]) and -5.87% in assay [19] (setting [24]).
`O=C(O)CP(=O)(O)O`: the Potency entry in assay [1], in assay [2], in assay [3], in assay [4], in assay [6] and in assay [7] was “inactive” throughout. Besides, the Potency result in assay [8], in assay [9], in [10], in assay [11], in [20] and in [12] was “inactive” in each case. For the same molecule, the Potency entry in [13], in assay [14], in [16], in [17] and in [18] was “inactive” throughout. Further, in assay [5], the call was inactive. The activity, negative = cell killing in [19] (setting [21]) was -17.9%; in [19] (setting [22]), 13.7%; in [19] (setting [23]) it was -25.2%; in assay [19] (setting [24]) it was -15.6%.
With `CCCCNc1ccc(C(=O)OCCN(C)C)cc1`, the Potency entry in [1], in assay [2], in [3], in assay [4], in [6] and in [7] was “inactive” each time. The Potency entry in assay [8], in assay [9], in [10], in [11], in assay [20] and in assay [12] was “inactive” throughout. Besides, the Potency entry in assay [13], in assay [14], in [15], in assay [16], in [17] and in [18] was “inactive” each time. The molecule was classed as inactive in assay [5]. In addition, the activity, negative = cell killing in assay [19] (at 20 µM (top of the series), tumour line C) is -9.33%. Besides, the Potency in assay [19] (tumour line A) is 14.1 µM (active).

Source of the values: PubChem BioAssay (NCATS).
